Sampled rows, rich in hits. Any-hit rate of the full collection: about 2.3%.
CHRM1 agonist: human M1 muscarinic receptor agonists, primary screen, Fluo-8 calcium fluorescence, CHO-K1 cells, HTS; AID 588814, 2011; Muscarinic acetylcholine receptor M1 (Homo sapiens), P11229; 360,000 tested, 0.33% active; activation, % at 3 µM; CHO-K1 hM1, agonist mode; 0% DMSO, 100% acetylcholine EC100;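 active = activation above the run's mean compound activation plus 3 SD, cut at about 16% in these data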;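 also: peak over basal fluorescence ratio within a 140 s kinetic read after compound addition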
Target sequence (P11229 whole entry, looked up): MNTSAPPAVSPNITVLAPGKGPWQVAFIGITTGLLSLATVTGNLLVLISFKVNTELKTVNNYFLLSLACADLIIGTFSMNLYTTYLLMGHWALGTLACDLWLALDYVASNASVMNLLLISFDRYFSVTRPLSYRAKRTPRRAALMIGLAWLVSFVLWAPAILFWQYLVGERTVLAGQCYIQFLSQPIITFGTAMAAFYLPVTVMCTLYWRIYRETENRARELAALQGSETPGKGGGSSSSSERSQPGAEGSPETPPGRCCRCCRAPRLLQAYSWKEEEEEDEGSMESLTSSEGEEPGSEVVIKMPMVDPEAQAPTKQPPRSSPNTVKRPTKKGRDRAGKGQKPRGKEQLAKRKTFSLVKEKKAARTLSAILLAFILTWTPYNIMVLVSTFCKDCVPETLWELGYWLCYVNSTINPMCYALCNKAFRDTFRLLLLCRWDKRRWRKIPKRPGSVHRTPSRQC
CHO-K1 Ca antag: nonselective inhibitor or artifact in parental CHO-K1 cells; 360,000 tested, 0.6% active; AID 602250; ATP-induced calcium, Fluo-8 fluorescence; inhibition, % at 3 µM;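 active = inhibition above a per-plate cutoff, the plate's mean sample inhibition plus 3 SD, cut at about 24% in these data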;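 also: 0% = DMSO plus EC80 ATP and 100% = DMSO alone without ATP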
M1 antag: human M1 muscarinic receptor antagonists, primary screen, CHO-K1 cells, Fluo-8 calcium fluorescence, 1536-well; 360,000 tested, 1.3% active; Muscarinic acetylcholine receptor M1 (Homo sapiens), P11229; inhibition, % at 3 µM; CHO-K1 hM1, ACh EC80 antagonist;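 active = percent inhibition above its own plate's cutoff, namely the mean of that plate's compound wells plus 3 SD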;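 also: peak over basal fluorescence ratio during 140 s after agonist addition; 0% = ACh EC80 plus DMSO and 100% = DMSO alone without agonist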
CHO-K1 Ca PAM: nonselective calcium activators in parental CHO-K1 cells, primary screen, counter-screen for M1 PAM project, cell-based, Fluo-8 calcium fluorescence, full deck, 1536-well | ATP EC20; 0% at ATP EC20, 100% at ATP max | activation, % at 3 µM | 360,000 tested, 0.02% active | AID 602247, 2012;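 active = activation above the run cutoff, the mean activation of all test compounds plus 3 SD, cut at about 40% in these data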;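 also: peak over basal fluorescence ratio in a 140 s read after ATP addition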
CHO-K1 Ca ag: counter-screen for M1 agonists: effect in parental CHO-K1 cells. Fluo-8 calcium fluorescence; scaled to maximal ATP response, vehicle zero. activation, % at 3 µM. 360,000 tested, 0.48% active. AID 602248, 2012; in the data active = activation above about 15%;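 also: untransfected CHO-K1 host cells lacking M1 receptor as counterscreen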
M1 PAM: human M1 muscarinic receptor positive allosteric modulators, primary screen, CHO-K1 cells, Fluo-8 calcium fluorescence, 1536-well; AID 588819, 2011; Muscarinic acetylcholine receptor M1 (Homo sapiens), P11229; activation, % at 3 µM; 360,000 tested, 0.088% active; CHO-K1 hM1, ACh EC20; 0% = ACh EC20, 100% = maximal ACh; in the data active = activation above about 19%, passing the limit was not always enough
Starred values were filed as active, the others as inactive; x = not tested or not shown; ! = a repeat was not active.

SMILES	CHRM1 agonist	CHO-K1 Ca antag	M1 antag	CHO-K1 Ca PAM	CHO-K1 Ca ag	M1 PAM
CCOc1ccccc1NC(=O)CN(c1ccc(C)cc1)S(=O)(=O)c1c(C)n[nH]c1C	-6	-12	20*	20	0	-24
CC1CCC(C(C)C)C(OC(=O)Cn2c(-c3ccc(Cl)cc3)[n+](C)c3ccccc32)C1 (stereo not drawn)	-4	11	42*	-14	1	-19
CCOC(=O)C1C(=O)C=C(/C=C/c2ccc(N(C)C)cc2)CC1c1ccccc1 (stereo not drawn)	18*	14	21	6	22*	-7
O=C(COc1ccccc1F)NCC(c1ccco1)N1CCCC1 (stereo not drawn)	-15	-3	19	-5	0	-16
OCCNC(=S)NCCc1ccccc1	-6	10	6	-5	1	-2
C=CCN(Cc1cn(C)nc1-c1cccc(Cl)c1)C1CCS(=O)(=O)C1 (stereo not drawn)	-6	-13	-4	7	0	0
Cc1cc(=O)n2nc(N3CCCC(C(=O)N4CCc5ccccc54)C3)sc2n1 (stereo not drawn)	-6	5	97*	-5	-1	-23
CS(=O)(=O)c1ccc(Cl)c(NC(=O)c2cc(=O)[nH]c3ccc(S(=O)(=O)N4CCOCC4)cc23)c1	-2	-12	-8	7	1	4
CCOC(=O)C1CCCN(Cc2nc(N)nc(Nc3ccccc3)n2)C1 (stereo not drawn)	31*	14	13	0	0	-9
O=C(Nc1ccc(S(=O)(=O)N2CCCC2)cc1)c1ccc(OCC2CCCO2)cc1 (stereo not drawn)	-7	-11	5	11	8	-3
C[n+]1c2cc(N)ccc2cc2ccc(N)cc21	205*	25*!	14	3	210*	-17
CC(=O)Oc1ccc2c(C)cc(=O)[nH]c2c1	1	26*	-2	-8	-1	6
CCCCC(=O)c1ccc(OC(=O)c2ccc([N+](=O)[O-])cc2)cc1	-3	18	0	-27	0	-3
N#CC1=C(N)OC2=C(C(=O)CCC2)C1c1cc2c(cc1Br)OCO2 (stereo not drawn)	-8	29*	30*	-10	0	-11
COc1ccc(NC(=O)CCNC(=O)c2ccco2)cc1Cl	-1	-8	-11	-9	1	6
COc1cccc(CN2CCN(C(=O)c3cccc(OC)c3)CC2)c1	-6	-5	-14	8	1	13
CSc1ccccc1NC(=O)CN(C)C(=O)c1ccc(NC(=O)c2cccs2)cc1	-1	-16	-2	3	6	3
O=C(Nc1cccc(-c2cnc3ccccc3n2)c1)c1cccc(NC(=O)c2ccco2)c1	2	31*	35*	8	4	-15
O=C(O)CC(Cc1ccccc1)(C(=O)O)c1ccccc1 (stereo not drawn)	-1	1	-10	-16	0	2
CC(=O)c1cc2c(cc1NC(=O)c1ccco1)OCCO2	-5	25*	17	-11	0	-9
O=C(NCC(c1ccco1)N1CCCCC1)c1ccc(S(=O)(=O)Nc2ccccc2)cc1 (stereo not drawn)	-4	-10	32*	4	5	-25
CCN(CC(=O)Nc1ccc(OC)cc1)C(=O)c1ccc(NS(=O)(=O)c2ccc(C(C)=O)cc2)cc1	0	1	-10	0	0	13
COc1ccc(C(=O)NCCNc2ncc(C(F)(F)F)cc2Cl)cc1[N+](=O)[O-]	-6	-5	6	-1	4	-6
CN(c1ccccc1C(=O)Nc1ccc(S(=O)(=O)N2CCOCC2)cc1)S(=O)(=O)c1ccccc1	-11	11	43*	-12	1	-27
O=C(NCc1ccc(Cl)cc1)c1ccc(Cl)cc1[N+](=O)[O-]	-1	-3	-16	8	0	11
CN1CCN(c2ccc(NC(=O)c3cccc(S(=O)(=O)N4CCCC4)c3)cc2)CC1	-8	2	47*	-9	0	-26
CC(N)c1csc(Nc2ncccn2)n1 (stereo not drawn)	-4	25*	-2	-5	1	0

Assay outcomes (PubChem BioAssay)
